The supplement of paper PMC9694430

How the values were obtained:
Assay in all cases: thermal shift delta Tm vs DMSO control; higher = stronger stabilization (binding)
Conditions in all cases: 12.5 µM; protein concentration 2 µM
LOC_OS04G57630-cb004 = test system: LOC_OS04G57630-cb004
In short: (§1)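 Rice kinase domain constructs were expressed in E. coli, purified, and tested by differential scanning fluorimetry with compound added in DMSO. Each well of a 96-well plate held 19.5 μl of 2 μM kinase in 100 mM potassium phosphate pH 7.5, 150 mM NaCl, 10% glycerol and 5 × SYPRO Orange, and fluorescence was read from 25°C to 95°C at 0.05°C/s. The melting temperature shift is the mean of triplicates, taken against protein with DMSO alone after Boltzmann fitting.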

LOC_OS05G07850-cb002 = test system: LOC_OS05G07850-cb002
In short: as §1

LOC_OS05G16824-cb004 = test system: LOC_OS05G16824-cb004
In short: as §1

LOC_OS05G28520-cb001 = test system: LOC_OS05G28520-cb001
In short: as §1

LOC_OS05G30820-cb001 = test system: LOC_OS05G30820-cb001
In short: as §1

LOC_OS05G43570-cb004 = test system: LOC_OS05G43570-cb004
In short: as §1

LOC_OS06G16330-cb003 = test system: LOC_OS06G16330-cb003
In short: as §1

LOC_OS06G22820-cb001 = test system: T1, LOC_OS06G22820-cb001
T1 sequence (whole entry): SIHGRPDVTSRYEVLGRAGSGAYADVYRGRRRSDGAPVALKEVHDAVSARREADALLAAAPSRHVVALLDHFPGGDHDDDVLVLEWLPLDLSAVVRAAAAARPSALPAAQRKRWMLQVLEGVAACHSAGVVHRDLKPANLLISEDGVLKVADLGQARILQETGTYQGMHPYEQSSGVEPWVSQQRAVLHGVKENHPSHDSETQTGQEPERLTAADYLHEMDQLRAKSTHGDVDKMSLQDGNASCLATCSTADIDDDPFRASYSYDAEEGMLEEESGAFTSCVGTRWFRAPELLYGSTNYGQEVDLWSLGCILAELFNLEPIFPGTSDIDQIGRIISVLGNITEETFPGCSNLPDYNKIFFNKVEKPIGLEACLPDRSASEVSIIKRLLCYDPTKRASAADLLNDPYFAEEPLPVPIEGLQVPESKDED
In short: as §1

LOC_OS07G06570-cb004 = test system: LOC_OS07G06570-cb004
In short: as §1

LOC_OS07G07230-cb001 = test system: LOC_OS07G07230-cb001
In short: as §1

LOC_OS06G16330-cb003, sequence (as listed by the source): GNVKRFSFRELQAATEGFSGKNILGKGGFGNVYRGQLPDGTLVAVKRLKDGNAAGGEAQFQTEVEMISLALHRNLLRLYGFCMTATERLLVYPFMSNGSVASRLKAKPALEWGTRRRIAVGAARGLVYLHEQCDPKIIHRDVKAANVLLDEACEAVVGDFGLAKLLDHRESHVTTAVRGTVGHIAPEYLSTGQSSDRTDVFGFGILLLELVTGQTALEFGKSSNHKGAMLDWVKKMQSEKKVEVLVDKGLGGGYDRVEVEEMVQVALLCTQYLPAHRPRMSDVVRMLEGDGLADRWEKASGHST

SMILES | thermal shift delta Tm (LOC_OS04G57630-cb004) [°C] | thermal shift delta Tm (LOC_OS05G07850-cb002) [°C] | thermal shift delta Tm (LOC_OS05G16824-cb004) [°C] | thermal shift delta Tm (LOC_OS05G28520-cb001) [°C] | thermal shift delta Tm (LOC_OS05G30820-cb001) [°C] | thermal shift delta Tm (LOC_OS05G43570-cb004) [°C] | thermal shift delta Tm (LOC_OS06G16330-cb003) [°C] | thermal shift delta Tm (LOC_OS06G22820-cb001) [°C] | thermal shift delta Tm (LOC_OS07G06570-cb004) [°C] | thermal shift delta Tm (LOC_OS07G07230-cb001) [°C]
CNC(=O)c1cc(COc2nnc(Nc3ccc(Cl)cc3)c3ccoc23)ccn1 [Telatinib] | 0.3 | 0.35 | -3.58 | 0.37 | 0.56 | 0.21 | -0.23 | 0.39 | 0.17 | 0.1
Oc1c(F)cc(-c2cnccc2-c2ccc(N3CCOCC3)cc2)cc1F | 0.16 | 3.05 | -0.48 | 0.43 | 0.5 | 0.44 | 0.26 | 0.6 | 0.96 | 0.44
CC1(C)C=Cc2c(ccc3c2OC[C@@H](c2ccc(O)cc2O)C3)O1 [Glabridin] | 0.75 | 1.39 | 7.49 | 0.24 | -0.16 | 0.51 | 0.92 | 0.89 | 0.51 | -0.99
COc1ccc(-c2ccc3c(N4CCOC[C@@H]4C)nc(N4CCOC[C@@H]4C)nc3n2)cc1CO | -0.09 | 0.42 | -7.62 | 0.13 | 0.67 | 0.21 | 0.03 | 0.43 | 0.38 | 0.11
Cc1c(C(=O)Nc2ccc(Oc3ccnc4[nH]cc(-c5ccccc5)c34)c(F)c2)c(=O)n(-c2ccc(F)cc2)n1C | 0.42 | 14.4 | 1.37 | 0.13 | 0.63 | 0.25 | 6.4 | 0.86 | 1.05 | -0.13
Cc1ccc(Nc2nccc(N(C)c3ccc4c(C)n(C)nc4c3)n2)cc1S(N)(=O)=O | 0.96 | 8.97 | 4.72 | 0.97 | 0.39 | 1.48 | 3.83 | 0.9 | 1.14 | 0.54
Cc1cnc(NC(=O)Nc2cc(Br)c(C)cc2OC[C@@H]2CNCCO2)cn1 | 0.36 | 3.74 | 5.41 | 0.03 | 0.41 | 0.24 | 0.75 | 0.22 | 0.46 | 0.19
Cc1cc(CS(=O)(=O)c2ccccc2)cc(OCc2ccc(CN3CCC[C@@H]3CO)cc2)c1 | 0.05 | -0.44 | -3.52 | 0.56 | 0.38 | 0.08 | -0.51 | 0.68 | 1.18 | 0.08
C[C@@H]1CN(C(=O)c2ccc(NC(=O)c3cc(O[C@H](C)c4c(Cl)ccc(F)c4Cl)c(N)nn3)cc2)C[C@H](C)N1 [Ensartinib (X-396)] | 4.75 | 7.81 | 5.94 | 0.56 | 0.45 | 0.3 | 13.8 | 0.22 | 0.36 | 0.35
CN1CCN(Cc2ccc(-c3cnc4[nH]cc(-c5ccc6[nH]ccc6c5)c4c3)cc2)CC1 | 11.1 | 15.3 | 11.2 | 2.09 | 1.88 | 1.74 | 13.7 | 0.7 | 1.92 | 0.61
N#Cc1c(NC(=O)c2cccc3ccccc23)sc2c1CCCC2 [JNK Inhibitor IX] | 0.22 | 0.04 | -1.1 | 0.77 | 0.43 | 0.27 | -0.09 | 0.6 | 0.83 | 0.4
O=C(NOCCO)c1ccc2cncn2c1Nc1ccc(I)cc1F | -0.36 | -0.3 | -1.92 | 0.09 | 0.54 | 0.3 | -0.27 | 0.39 | 0.35 | 0.91
COc1cc2nccc(Oc3ccc(NC(=O)Nc4cc(C)on4)c(Cl)c3)c2cc1OC [Tivozanib (AV-951)] | 3.28 | 9.77 | 2.86 | 2.41 | 0.62 | 0.21 | 10.8 | 0.55 | 0.52 | -0.04
COc1cc2nccc(Oc3ccc(NC(=O)C4(C(=O)Nc5ccc(F)cc5)CC4)cc3)c2cc1OC [Cabozantinib malate (XL184)] | 0.66 | 10.2 | -1.18 | 1.86 | 0.41 | 0.69 | 1.53 | 0.93 | 1.5 | -0.02
C=CC(=O)Nc1cccc(Nc2nc(Nc3ccc(Oc4ccnc(C(=O)NC)c4)cc3)ncc2F)c1 | 1.31 | 11 | 6.27 | 0.89 | 0.57 | 0.22 | 6.48 | 0.38 | 0.89 | 1.49
CN1CCN(c2nc(C3=C(c4c[nH]c5ccccc45)C(=O)NC3=O)c3ccccc3n2)CC1 [Sotrastaurin] | -0.06 | 5.2 | 1.64 | 0.09 | 0.74 | 1.24 | 0.19 | 0.49 | 0.81 | -0.05
CS(=O)(=O)N1CCc2c(-c3cnc(N)nc3)nc(N3CCOCC3)nc21 | 0.4 | 2.27 | 0.4 | 0.43 | 0.79 | 0.7 | 0.69 | 0.66 | 0.72 | -0.05
O=C(NOCC1CC1)c1ccc(F)c(F)c1Nc1ccc(I)cc1Cl | 0.14 | 1.54 | 2.02 | 1.8 | 0.63 | 1.06 | 0.69 | 1.27 | 1.57 | 0.31
O=c1c(O)c(-c2ccc(O)c(O)c2)oc2cc(O)cc(O)c12 [Quercetin] | 0.22 | 10.2 | 3.82 | 0.95 | 0.67 | 1.19 | 5.31 | 1.15 | -0.26 | -0.07
C#Cc1cccc(Nc2ncnc3cc(OCCOC)c(OCCOC)cc23)c1 [Erlotinib] | 0.41 | 8.18 | -4.3 | 0.22 | 0.36 | -0.04 | 3.38 | 0.08 | 0.67 | -0.73
N#C/C(=C(/N)Sc1ccc(N)cc1)c1ccccc1C(F)(F)F | -0.02 | -0.43 | -2.13 | 0.13 | 0.55 | -0.02 | -0.1 | 0.8 | 0.09 | 0.16
